Laboratory results as given in PubChem BioAssay (EPA / NIEHS).
Records with an inconclusive call do not appear. The source holds several records for some structures; these can differ, active in one and inactive in another. The source made the active and inactive calls. The calls were made as follows: active = hit-call score of the fitted dose curve at least 0.9, where 1 is the maximum; inconclusive = response in the unintended direction; inactive = score below 0.9.

Experiments:
[1] = target: bovine Estrogen Receptor (ER), ESR1 (gene 407238) (UniProt P49884); test: NVS_NR_bER: NovaScreen (NVS) Nuclear Receptor Binding Assay for bovine Estrogen Receptor (ER) (AID 2283345);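 also: actives lower the bound radioligand count which means they displace the ER ligand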
bovine Estrogen Receptor (ER), ESR1 (gene 407238), sequence (P49884 whole entry, looked up): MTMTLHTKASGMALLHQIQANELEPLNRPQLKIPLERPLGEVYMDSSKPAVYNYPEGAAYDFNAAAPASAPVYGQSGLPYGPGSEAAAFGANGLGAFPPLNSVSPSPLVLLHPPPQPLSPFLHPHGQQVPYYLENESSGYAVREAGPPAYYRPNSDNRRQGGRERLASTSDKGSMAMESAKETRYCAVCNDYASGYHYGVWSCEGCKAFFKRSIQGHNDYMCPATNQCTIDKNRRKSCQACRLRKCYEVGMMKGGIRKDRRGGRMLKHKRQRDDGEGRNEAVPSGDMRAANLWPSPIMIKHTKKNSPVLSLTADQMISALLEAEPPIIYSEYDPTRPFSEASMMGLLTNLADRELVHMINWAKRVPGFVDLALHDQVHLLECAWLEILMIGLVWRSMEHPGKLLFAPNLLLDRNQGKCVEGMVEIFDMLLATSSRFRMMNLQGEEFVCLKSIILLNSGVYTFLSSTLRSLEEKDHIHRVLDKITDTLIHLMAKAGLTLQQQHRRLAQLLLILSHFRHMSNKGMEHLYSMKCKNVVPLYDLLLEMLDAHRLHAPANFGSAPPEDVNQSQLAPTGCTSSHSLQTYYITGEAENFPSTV
Procedure, shortened: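 Scintillation counting of displaced radioligand gave the readout; bovine uterine membrane extract supplied the receptor. Measured 18 h post-dose, normalized to DMSO baseline. Single 25 uM duplicate screen preceded concentration-response follow-up.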

[2] = target: chimpanzee Androgen Receptor (AR), AR (gene 747460) (UniProt O97775); test: NVS_NR_cAR: NovaScreen (NVS) Nuclear Receptor Binding Assay for chimpanzee Androgen Receptor (AR) (AID 2283346);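 also: radioligand displacement from AR measured by scintillation counting in a cell-free assay; a loss of bound radioligand signal versus DMSO counts as binding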
chimpanzee Androgen Receptor (AR), AR (gene 747460), sequence (O97775 whole entry, looked up): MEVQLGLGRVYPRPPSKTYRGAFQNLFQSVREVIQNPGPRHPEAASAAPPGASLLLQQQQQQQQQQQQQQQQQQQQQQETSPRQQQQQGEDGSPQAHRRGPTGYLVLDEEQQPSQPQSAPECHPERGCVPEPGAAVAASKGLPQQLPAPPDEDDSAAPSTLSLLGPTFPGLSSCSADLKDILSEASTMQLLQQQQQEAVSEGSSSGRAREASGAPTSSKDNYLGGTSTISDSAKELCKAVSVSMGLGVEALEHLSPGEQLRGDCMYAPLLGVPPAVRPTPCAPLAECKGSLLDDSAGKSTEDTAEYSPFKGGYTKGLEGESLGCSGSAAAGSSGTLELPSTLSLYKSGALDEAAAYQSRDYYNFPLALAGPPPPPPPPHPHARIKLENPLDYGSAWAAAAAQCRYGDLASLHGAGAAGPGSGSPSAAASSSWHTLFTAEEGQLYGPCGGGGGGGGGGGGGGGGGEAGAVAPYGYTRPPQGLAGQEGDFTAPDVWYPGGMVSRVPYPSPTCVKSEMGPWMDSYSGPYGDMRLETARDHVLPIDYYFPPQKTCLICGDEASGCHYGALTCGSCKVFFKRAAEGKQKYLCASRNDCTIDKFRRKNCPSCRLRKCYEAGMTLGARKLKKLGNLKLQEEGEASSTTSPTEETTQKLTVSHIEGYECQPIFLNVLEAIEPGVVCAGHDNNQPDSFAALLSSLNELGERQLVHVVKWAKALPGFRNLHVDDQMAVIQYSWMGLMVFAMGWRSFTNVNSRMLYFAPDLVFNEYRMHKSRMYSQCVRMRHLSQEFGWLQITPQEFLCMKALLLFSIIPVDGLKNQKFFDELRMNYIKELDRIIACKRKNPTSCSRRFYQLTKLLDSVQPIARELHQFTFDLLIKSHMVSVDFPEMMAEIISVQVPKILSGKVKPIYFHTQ
Procedure, shortened: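 Radioligand binding to chimpanzee AR expressed in Sf9/Sf21 cells, cell-free, measured 72 h after dosing by lysate-based scintillation counting. Loss of signal vs DMSO; initial duplicate screen at 25 uM, actives retested in concentration series.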

[3] = target: Estrogen receptor (Homo sapiens) (UniProt P03372); test: NVS_NR_hER: NovaScreen (NVS) Nuclear Receptor Binding Assay for human Estrogen Receptor (ER) (AID 2283348)
Estrogen receptor (Homo sapiens), sequence (P03372 whole entry, looked up, the tested form may be a part): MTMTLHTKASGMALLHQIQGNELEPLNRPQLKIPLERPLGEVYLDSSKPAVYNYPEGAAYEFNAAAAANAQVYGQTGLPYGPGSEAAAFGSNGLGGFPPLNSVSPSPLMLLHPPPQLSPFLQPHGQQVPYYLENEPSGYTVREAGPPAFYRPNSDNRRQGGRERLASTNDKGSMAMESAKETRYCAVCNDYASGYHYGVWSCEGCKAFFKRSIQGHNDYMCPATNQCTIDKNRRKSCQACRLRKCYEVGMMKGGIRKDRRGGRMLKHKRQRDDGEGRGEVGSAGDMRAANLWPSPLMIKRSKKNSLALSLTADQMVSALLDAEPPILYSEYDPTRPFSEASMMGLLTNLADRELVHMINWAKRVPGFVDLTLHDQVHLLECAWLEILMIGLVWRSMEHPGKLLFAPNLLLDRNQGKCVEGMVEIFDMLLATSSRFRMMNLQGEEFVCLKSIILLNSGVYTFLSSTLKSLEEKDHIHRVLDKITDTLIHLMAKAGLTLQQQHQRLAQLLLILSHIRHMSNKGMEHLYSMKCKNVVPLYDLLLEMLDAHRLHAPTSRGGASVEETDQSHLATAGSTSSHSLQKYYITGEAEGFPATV
Procedure, shortened: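 Radioligand competitive displacement binding to estrogen receptor from MCF7 extract, cell-free; 18 h after dosing, scintillation read-out. Primary screen in duplicate at 25 uM; actives followed up in concentration series; loss of signal vs DMSO.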

[4] = target: Estrogen receptor (Homo sapiens) (UniProt P03372); test: OT_ER_ERaERa_1440: Odyssey Thera (OT) 24-hour HEK293T Protein-Complementation Assay for Estrogen Receptor-alpha/-alpha Homodimer (AID 2283349);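 also: hits raise fluorescence above DMSO for agonists and antagonists alike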
Procedure, shortened: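 HEK293T cells stably expressing the human ER alpha ligand-binding domain (aa 310-547) as a homodimer PCA were dosed for 24 hours. Fluorescence intensity was read by laser scanning cytometry, and gain of signal was fitted relative to DMSO vehicle.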

[5] = target: Estrogen receptor (Homo sapiens) (UniProt P03372); test: OT_ER_ERaERa_0480: Odyssey Thera (OT) 8-hour HEK293T Protein-Complementation Assay for Estrogen Receptor-alpha/-alpha Homodimer (AID 2283351);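 also: rise in fluorescence from reassembled reporter fragments on ERα LBD homodimer in nucleus or whole cell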
Procedure, shortened: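 Binding reporter in which dimerisation of ERα LBD (aa 310-547) fusions reconstitutes a fluorescent reporter in HEK293T cells. Compounds incubated 8 h; mean fluorescence intensity increase versus DMSO scored.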

[6] = target: T1, Estrogen receptor (Homo sapiens) + Estrogen receptor beta (Homo sapiens) (UniProt P03372+Q92731); test: OT_ER_ERaERb_0480: Odyssey Thera (OT) 8-hour HEK293T Protein-Complementation Assay for Estrogen Receptor-alpha/-beta Heterodimer (AID 2283352)
T1 sequence (P03372 whole entry, looked up, the tested form may be a part): as above
T1 sequence (Q92731 whole entry, looked up, the tested form may be a part): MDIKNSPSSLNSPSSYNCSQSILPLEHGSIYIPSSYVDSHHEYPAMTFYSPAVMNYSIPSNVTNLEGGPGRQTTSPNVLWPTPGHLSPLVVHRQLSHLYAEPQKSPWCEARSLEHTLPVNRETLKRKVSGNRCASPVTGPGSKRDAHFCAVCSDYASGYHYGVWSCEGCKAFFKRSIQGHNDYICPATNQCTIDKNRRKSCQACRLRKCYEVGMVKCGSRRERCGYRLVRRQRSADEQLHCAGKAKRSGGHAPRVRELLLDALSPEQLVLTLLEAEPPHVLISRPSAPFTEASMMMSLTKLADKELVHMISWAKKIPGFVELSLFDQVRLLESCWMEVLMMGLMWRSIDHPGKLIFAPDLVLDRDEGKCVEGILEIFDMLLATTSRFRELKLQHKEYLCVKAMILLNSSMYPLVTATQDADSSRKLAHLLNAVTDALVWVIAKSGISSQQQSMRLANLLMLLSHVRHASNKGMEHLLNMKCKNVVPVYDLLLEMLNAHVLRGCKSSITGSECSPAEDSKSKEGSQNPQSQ
Procedure, shortened: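 Increase in mean fluorescence intensity, measured by laser scanning plate cytometry, reported ER-alpha/ER-beta LBD complementation in HEK293T cells after 8 h chemical exposure. DMSO served as baseline; basal signal is low, punctate and cytoplasmic.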

[7] = target: Androgen Receptor/SRC-1 Co-activator, AR (gene 367) (UniProt P10275); test: OT_AR_ARSRC1_0960: Odyssey Thera (OT) 16-hour HEK293T Protein-Complementation Assay for Androgen Receptor/SRC-1 Co-activator (AID 2283353);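 also: actives raise the signal above DMSO so potency reflects increased AR and SRC-1 complex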
Androgen Receptor/SRC-1 Co-activator, AR (gene 367), sequence (P10275 whole entry, looked up, the tested form may be a part): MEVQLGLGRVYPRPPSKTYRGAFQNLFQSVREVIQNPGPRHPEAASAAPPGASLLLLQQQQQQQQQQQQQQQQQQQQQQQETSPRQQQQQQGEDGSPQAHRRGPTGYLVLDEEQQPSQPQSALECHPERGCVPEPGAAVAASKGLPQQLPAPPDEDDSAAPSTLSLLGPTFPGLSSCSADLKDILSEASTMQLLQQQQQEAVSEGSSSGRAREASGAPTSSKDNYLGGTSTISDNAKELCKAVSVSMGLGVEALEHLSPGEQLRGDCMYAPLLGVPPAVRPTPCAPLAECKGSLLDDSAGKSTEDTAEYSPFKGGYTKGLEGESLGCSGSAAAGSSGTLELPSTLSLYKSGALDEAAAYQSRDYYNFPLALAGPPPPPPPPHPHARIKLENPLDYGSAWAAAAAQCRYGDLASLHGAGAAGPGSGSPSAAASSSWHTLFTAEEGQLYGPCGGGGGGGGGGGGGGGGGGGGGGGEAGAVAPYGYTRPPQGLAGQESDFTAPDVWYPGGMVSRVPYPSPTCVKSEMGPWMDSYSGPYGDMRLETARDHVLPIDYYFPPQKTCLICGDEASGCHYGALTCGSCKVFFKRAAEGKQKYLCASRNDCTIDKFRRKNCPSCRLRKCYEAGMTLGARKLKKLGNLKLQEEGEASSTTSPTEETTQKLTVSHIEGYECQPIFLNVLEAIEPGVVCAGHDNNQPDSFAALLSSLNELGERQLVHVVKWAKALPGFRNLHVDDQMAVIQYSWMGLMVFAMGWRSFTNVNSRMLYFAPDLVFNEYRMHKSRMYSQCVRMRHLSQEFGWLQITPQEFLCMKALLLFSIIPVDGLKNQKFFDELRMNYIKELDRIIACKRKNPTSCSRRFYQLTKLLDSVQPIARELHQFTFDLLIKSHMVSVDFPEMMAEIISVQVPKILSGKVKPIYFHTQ
Procedure, shortened: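 Interaction of AR with SRC-1 was followed by YFP fragment complementation in HEK293T cells after 16 h of dosing. Gain of nuclear-over-cytoplasmic 488 nm fluorescence against DMSO controls defined activity.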

[8] = target: Androgen Receptor/SRC-1 Co-activator, AR (gene 367) (UniProt P10275); test: OT_AR_ARSRC1_0480: Odyssey Thera (OT) 8-hour HEK293T Protein-Complementation Assay for Androgen Receptor/SRC-1 Co-activator (AID 2283354);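 also: hits raise the complementation signal above DMSO so AC50 marks enhancers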
Procedure, shortened: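 HEK293T cells stably expressing AR and SRC-1 fused to Venus YFP fragments, imaged 8 h after dosing. Complementation fluorescence scored as nuclear/cytoplasmic ratio at 488 nm in at least 400 cells per image; gain fitted versus DMSO.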

[9] = target: T1, Estrogen receptor (Homo sapiens) + Estrogen receptor beta (Homo sapiens); test: OT_ER_ERaERb_1440: Odyssey Thera (OT) 24-hour HEK293T Protein-Complementation Assay for Estrogen Receptor-alpha/-beta Homodimer (AID 2283356);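 also: heteromer of ER alpha and ER beta binding domains; hits raise reporter fluorescence and both agonists and antagonists give an increase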
Procedure, shortened: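 Heterodimerisation of ERα (aa 310-547) and ERβ (aa 263-489) ligand binding domains was tracked as fluorescence gain in stably transfected HEK293T cells following 24 h dosing, normalised to DMSO controls.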

[10] = target: Estrogen receptor beta (Homo sapiens) (UniProt Q92731); test: OT_ER_ERbERb_0480: Odyssey Thera (OT) 8-hour HEK293T Protein-Complementation Assay for Estrogen Receptor-beta/-beta Homodimer (AID 2283357);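 also: active means signal gain over DMSO baseline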
Estrogen receptor beta (Homo sapiens), sequence (Q92731 whole entry, looked up, the tested form may be a part): as the sequence (Q92731 whole entry, looked up, the tested form may be a part) above
Procedure, shortened: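 Fluorescence intensity, nuclear for agonists and nuclear plus cytoplasmic for antagonists, was quantified by laser scanning cytometry versus vehicle after 8 h treatment. The cells were HEK293T stably carrying ER beta LBD fragment-complementation partners.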

[11] = target: rat Peripheral-type Benzodiazepine Receptor (PBR), Tspo (gene 24230) (UniProt P16257); test: NVS_MP_rPBR: NovaScreen (NVS) Membrane Protein Assay for rat Peripheral-type Benzodiazepine Receptor (PBR) (AID 2283335)
rat Peripheral-type Benzodiazepine Receptor (PBR), Tspo (gene 24230), sequence (P16257 whole entry, looked up): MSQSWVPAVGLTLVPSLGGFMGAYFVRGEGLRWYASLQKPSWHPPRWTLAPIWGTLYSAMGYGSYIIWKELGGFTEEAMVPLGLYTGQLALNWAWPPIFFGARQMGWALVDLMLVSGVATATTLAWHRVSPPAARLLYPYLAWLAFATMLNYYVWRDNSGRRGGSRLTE
Procedure, shortened: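 Radioligand displacement, rat kidney membrane prep, 1 h exposure, filter-based scintillation read; DMSO baseline, loss-of-signal scored. Primary screen at 25 uM in duplicate, actives followed up in concentration series.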

[12] = NVS_IC_rCaBTZCHL: NovaScreen (NVS) Ion Channel Assay for Calcium Channel, Type L, Benzothiazepine Site (CaBTZCHL) (AID 2283337)
Procedure, shortened: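 Competitive displacement of a site-specific radioligand from rat cortex membranes, measured as signal loss against DMSO baseline by filter radiodetection after 1.5 h. Single-point 25 uM primary screen.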

[13] = target: rat Glycine Receptor, Strychnine-sensitive (GlyRStrySens), Glra1 (gene 25674) (UniProt P07727); test: NVS_LGIC_rGlyRStrySens: NovaScreen (NVS) Ligand-Gated Ion Channel Assay for rat Glycine Receptor, Strychnine-sensitive (GlyRStrySens) (AID 2283341)
Procedure, shortened: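 Radioligand displacement on rat spinal cord membranes, 1 hr, filter scintillation read-out. Single-concentration duplicate screen at 25 uM; chemicals meeting threshold (e.g., 30% inhibition) rerun in concentration-response up to 50 uM. Loss of binding fitted versus DMSO.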

[14] = target: human Constitutive Androstane Receptor (CAR), NR1I3 (gene 9970) (UniProt Q14994); test: NVS_NR_hCAR_Antagonist: NovaScreen (NVS) Nuclear Receptor Binding Assay for human Constitutive Androstane Receptor Antagonism (CAR) (AID 2283344)
human Constitutive Androstane Receptor (CAR), NR1I3 (gene 9970), sequence (Q14994 whole entry, looked up): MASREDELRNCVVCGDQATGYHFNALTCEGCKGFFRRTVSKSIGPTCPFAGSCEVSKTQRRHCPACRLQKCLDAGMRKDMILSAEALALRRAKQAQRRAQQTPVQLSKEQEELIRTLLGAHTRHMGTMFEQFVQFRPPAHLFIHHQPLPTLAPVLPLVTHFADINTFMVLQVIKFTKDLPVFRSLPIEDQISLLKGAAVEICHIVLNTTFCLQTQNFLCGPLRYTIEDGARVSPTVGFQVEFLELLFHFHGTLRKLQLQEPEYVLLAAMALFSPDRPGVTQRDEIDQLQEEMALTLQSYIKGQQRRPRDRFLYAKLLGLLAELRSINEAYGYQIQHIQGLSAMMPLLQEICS
Procedure, shortened: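 Cell-free TR-FRET binding read 1 h after dosing, antagonist mode; loss of signal versus DMSO baseline. Primary screen in duplicate at a single 25 uM; actives retested in concentration series.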

[15] = target: bovine Gamma-Aminobutyric Acid Type A Receptor Agonist (GABAR Agonist), GABRA1 (gene 780973) (UniProt P08219); test: NVS_LGIC_bGABAR_Agonist: NovaScreen (NVS) Ligand-Gated Ion Channel Assay for bovine Gamma-Aminobutyric Acid Type A Receptor Agonist (GABAR Agonist) (AID 2283338)
bovine Gamma-Aminobutyric Acid Type A Receptor Agonist (GABAR Agonist), GABRA1 (gene 780973), sequence (P08219 whole entry, looked up): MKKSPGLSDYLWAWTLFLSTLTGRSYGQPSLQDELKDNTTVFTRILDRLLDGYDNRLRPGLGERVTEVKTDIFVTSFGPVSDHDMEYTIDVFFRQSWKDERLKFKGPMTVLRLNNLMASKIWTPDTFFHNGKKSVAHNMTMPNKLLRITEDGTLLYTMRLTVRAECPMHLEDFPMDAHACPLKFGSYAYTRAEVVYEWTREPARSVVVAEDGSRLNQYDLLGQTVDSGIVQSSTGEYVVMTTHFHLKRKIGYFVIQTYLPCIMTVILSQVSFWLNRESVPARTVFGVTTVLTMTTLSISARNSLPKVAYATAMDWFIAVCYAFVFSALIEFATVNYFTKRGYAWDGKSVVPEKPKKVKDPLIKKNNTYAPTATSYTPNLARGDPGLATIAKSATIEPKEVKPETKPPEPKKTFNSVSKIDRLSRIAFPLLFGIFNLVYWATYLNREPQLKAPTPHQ
Procedure, shortened: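 Radioligand binding to bovine cerebellar membranes in agonist format, read by filter-based scintillation counting after 1 h. Primary screen in duplicate at 25 uM, with actives followed in concentration series. Gain of signal versus DMSO.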

[16] = target: Bile acid receptor (Homo sapiens) (UniProt Q96RI1); test: NVS_NR_hFXR_Agonist: NovaScreen (NVS) Nuclear Receptor Binding Assay for human Farnesoid X Receptor Agonism (FXR) (AID 2283347)
Procedure, shortened: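 Cell-free TR-FRET binding assay with extracted human FXR protein, agonist format, read 1 h after dosing. Primary screen at 25 uM single concentration in duplicate, actives retested in concentration series; gain of signal versus DMSO.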

Measured: AC50

CC1(C)CN=C(NN=C(/C=C/c2ccc(C(F)(F)F)cc2)/C=C/c2ccc(C(F)(F)F)cc2)NC1
inactive: [1] | [4] | [5] | [6] | [9] | [10]
active: [2] 25 µM | [3] 8.61 µM | [7] 12.7 µM | [8] 44 µM

Nc1ccc([N+](=O)[O-])cc1Cl
inactive: [11]

CC(C)Nc1ccc(Nc2ccccc2)cc1
inactive: [12] | [3]

c1ccc(OP(Oc2ccccc2)Oc2ccccc2)cc1
inactive: [13] | [1] | [3] | [4] | [5] | [6] | [9] | [10]

C=CC(=O)OCC(CC)(COC(=O)C=C)COC(=O)C=C
inactive: [3]
active: [11] 25000 nM | [1] 42.2 µM | [3] 13.7 µM

CCCN(CCC)c1c([N+](=O)[O-])cc(C(C)C)cc1[N+](=O)[O-]
inactive: [14] | [1] | [3] | [10]
active: [4] 56.6 µM | [5] 36.8 µM | [6] 50 µM | [9] 56.9 µM

Cc1cc(C)c(C(=O)P(=O)(c2ccccc2)c2ccccc2)c(C)c1
inactive: [11]

N#Cc1c(-c2ccc(Cl)cc2)[nH]c(C(F)(F)F)c1Br
active: [11] 377 nM

c1ccc2c(c1)Nc1ccccc1S2
inactive: [11] | [15] | [1] | [4] | [5] | [6] | [9] | [10]

Nc1cc2c3c(c1)C(c1ccccc1)=N[C@@H](NC(=O)c1cccnc1)C(=O)N3CC2
inactive: [15] | [5] | [9] | [10]

ClC1=C(Cl)C2(Cl)C3C(Cl)C(Cl)CC3C1(Cl)C2(Cl)Cl (stereo not given)
active: [7] 38.1 µM | [8] 48.4 µM
inactive: [14] | [1] | [16] | [3] | [9] | [10]

CO/N=C(/C(=O)OC)c1ccccc1COc1ccccc1C
inactive: [1] | [3] | [7] | [8]
active: [11] 947 nM | [5] 50 µM

O=P(OCC(Br)CBr)(OCC(Br)CBr)OCC(Br)CBr (stereo not given)
active: [11] 169 nM | [2] 21.8 µM | [7] 26.7 µM
inactive: [11] | [3] | [5] | [8] | [9] | [10]
